A selection: hits, their analogues and other compounds. The true share with any hit is near 3.9%.
Mtb FBA inh – Mtb FBA enzyme inhibitors, primary screen, biochemical, fluorescence, strain H37Rv | inhibition, % at 1 µM | purified M. tuberculosis FBA, fluorescence read-out | Fructose-bisphosphate aldolase (Mycobacterium tuberculosis (strain ATCC 25618 / H37Rv)), … | actives 2.3% (n = 360,000) | AID 588726, 2011
Target sequence (P9WQA3 whole entry, looked up): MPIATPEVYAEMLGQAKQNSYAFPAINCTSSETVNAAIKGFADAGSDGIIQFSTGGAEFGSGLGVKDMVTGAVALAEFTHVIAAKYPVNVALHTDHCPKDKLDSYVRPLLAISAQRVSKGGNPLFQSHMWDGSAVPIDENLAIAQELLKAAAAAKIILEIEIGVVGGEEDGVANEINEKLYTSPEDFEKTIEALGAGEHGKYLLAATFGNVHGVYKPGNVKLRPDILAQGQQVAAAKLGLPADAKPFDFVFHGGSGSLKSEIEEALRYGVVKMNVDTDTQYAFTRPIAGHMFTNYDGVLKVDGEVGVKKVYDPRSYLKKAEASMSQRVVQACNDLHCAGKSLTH
GDH-TPI counter-1 – GDH-TPI coupling enzyme inhibitors, primary screen, artefact control for M. tuberculosis FBA inhibitor project, biochemical, absorbance, full deck. inhibition, % at 4.8 µM. actives 1.2% (n = 360,000). GDH-TPI coupled enzyme counterscreen, NADH absorbance; in the data active = inhibition above about 30%
3CLpro inhibitor – SARS-CoV 3CLpro protease inhibitors, primary screen, biochemical, quenched FRET | Replicase polyprotein 1ab (Severe acute respiratory syndrome coronavirus), P0C6X7 | recombinant SARS-CoV 3CLpro, quenched FRET peptide cleavage | inhibition, % at 6 µM | actives 0.14% (n = 290,000) | AID 1706, 2009; in the data active = inhibition above about 12%
Vc quorum ag – inducers of Vibrio cholerae quorum light production without autoinducers, primary screen, BH1578 luxS cqsA deficient, single point; V. cholerae BH1578 lux reporter, luminescence, 6 h; activation, % at 18.7 µM; actives 0.16% (n = 350,000); AID 588436, 2011; in the data active = activation mostly above about 9.7%, no sharp cut-off
PrPC TRFRET – inhibitors of human cell surface prion protein PrPC, primary screen, cell-based, TR-FRET | TR-FRET read-out | Major prion protein (Homo sapiens), P04156 | actives 0.43% (n = 370,000) | inhibition, % at 13.8 µM | AID 720596, 2013; in the data active = inhibition above about 24%
Mtb FBA confirm – M. tuberculosis aldolase blockers, biochemical, fluorescence, strain H37Rv, confirmation; shares compounds with Mtb FBA inh; purified M. tuberculosis FBA, fluorescence read-out; inhibition, % at 1 µM; actives 78% (n = 5,600); AID 651616, 2012
GDH-TPI counter-2 – GDH-TPI coupling enzyme inhibitors, artefact control for M. tuberculosis FBA inhibitor project, biochemical, fluorescence, high throughput. shares compounds with Mtb FBA inh. GDH-TPI coupled enzyme counterscreen. inhibition, % at 1 µM. actives 81% (n = 5,600). AID 652141, 2013; in the data active = inhibition above about 10%
Of the large screens only hits and unclear results are named; the others gave an inactive call (follow-up assays come after a bar, where shown). Rule as the data show it, unless noted: active = inhibition above about 27%; inactive = the rest.

CCOC(=O)C1=C(COC(=O)Cc2ccccc2[N+](=O)[O-])NC(=O)NC1C (centres undefined)	none (no result: 3CLpro inhibitor)
O=C(O)c1cc(-c2c[nH]c3ccccc23)nc2cc3ccccc3cc12	Mtb FBA inh 55.2 | Mtb FBA confirm 75.5 | GDH-TPI counter-2 75.0
Cn1c(=O)c2[nH]c(C3CCCC3)nc2n(C)c1=O	none (no result: 3CLpro inhibitor)
CCC(CC)C(=O)Nc1cccc(C(=O)NCc2ccco2)c1	none
Cc1cccc2c(N=O)c(O)[nH]c12	none
Cc1ccc(-c2cc(-c3ccccc3)c(C#N)c(N)n2)o1	Mtb FBA inh 28 | Mtb FBA confirm 148 | GDH-TPI counter-2 125
CC(NC(=O)C1=CC=CN2CCS(=O)(=O)N=C12)c1ccc(Cl)cc1Cl (centres undefined)	Mtb FBA inh 28.9 (no result: 3CLpro inhibitor) | Mtb FBA confirm 125.5 | GDH-TPI counter-2 94.7
CCOC(=O)c1nn(-c2ccc(OCC)cc2)c2nc(CC(C)C)c(C#N)c(=O)n12	Mtb FBA inh 104 | Mtb FBA confirm inactive | GDH-TPI counter-2 inactive
Cc1ccc(CNS(=O)(=O)c2ccc(-c3cnc(C4CC4)o3)cc2)cc1	Mtb FBA inh 41 | Mtb FBA confirm 40 | GDH-TPI counter-2 25
Cc1ccc(NC(=O)COC(=O)/C=C/c2ccc(Br)o2)cc1S(=O)(=O)N(C)C	none
Cc1cccn2c(=O)c3cc(C(=O)NC4CCS(=O)(=O)C4)n(Cc4ccccc4)c3nc12 (centres undefined)	Mtb FBA inh 40 | Mtb FBA confirm 114 | GDH-TPI counter-2 92
Cc1nc(N2CCN(C(=O)c3ccco3)CC2)nc2c1C(=O)CCC2	none
CCC(C)(C)n1nnnc1CN1CCC(NC(=O)c2ccc(Br)cc2)CC1	Mtb FBA inh 33.0 | Mtb FBA confirm inactive | GDH-TPI counter-2 inactive
O=C(c1cc(=O)[nH]c2ccccc12)N1CC=C(c2ccccc2)CC1	none (no result: 3CLpro inhibitor)
CCc1ccc(N2CCN(C(=O)N3CCOCC3)CC2)cc1	none
Cn1c(=O)[nH]c2c(nc(-c3ccc(Cl)cc3)n2C)c1=O	Mtb FBA inh 28 | Mtb FBA confirm inactive | GDH-TPI counter-2 inactive
Cc1ccc(-c2cc3nc(-c4ccccc4)cc(N)n3n2)cc1	Mtb FBA inh 29 | Mtb FBA confirm inactive | GDH-TPI counter-2 inactive
CCCc1cc(=O)oc2c(C)c(OCC(=O)NC3CC(C)(C)NC(C)(C)C3)ccc12	none
CC(C)(C)C(=O)Nc1sc2c(c1-c1nc3ccccc3[nH]1)CCCC2	Mtb FBA inh 83.3 | Mtb FBA confirm 82.8 | GDH-TPI counter-2 60.9
CC(/C=C/c1ccccc1)=N\NC(=O)c1ccncc1	none
CCS(=O)(=O)c1ccc2c(c1)NC(=O)C(CCCl)O2 (centres undefined)	Mtb FBA inh 78 | Mtb FBA confirm 140 | GDH-TPI counter-2 112
COc1ccc2oc(C(=O)OC(C)C(=O)NC3(C#N)CCCCC3)c(C)c2c1 (centres undefined)	Mtb FBA inh 28 (no result: 3CLpro inhibitor) | Mtb FBA confirm 39 | GDH-TPI counter-2 29
COc1ccc2nc(/C=N/NC(=O)[C@@H]3CCCN3C(=O)OC(C)(C)C)ccc2c1	Mtb FBA inh 99.1 | Mtb FBA confirm 54.0 | GDH-TPI counter-2 45.9
CN(C)/C=N/c1nc2ncc(-c3ccc(Cl)cc3)c(/N=C/N(C)C)n2n1	none
CCO[C@@H]1OC(C(=O)NCc2ccccc2)=C[C@H](c2ccc(C(F)(F)F)cc2)[C@H]1CCCO	none
CC1(C(=O)NCc2ccc3c(c2)OCO3)CCN1C(=O)CC1CCCC1 (centres undefined)	none (no result: 3CLpro inhibitor)
COc1cc2c3c(c1)C(C)=CC(C)(C)N3C(=O)C2=O	Mtb FBA inh 29 | Mtb FBA confirm inactive | GDH-TPI counter-2 inactive
N/C(=N\C(=S)Nc1ccc2c(c1)OCO2)c1ccccc1	none (no result: GDH-TPI counter-1, 3CLpro inhibitor, Vc quorum ag)
O=C(N/N=C/c1ccco1)/C(=C/c1cccc([N+](=O)[O-])c1)NC(=O)c1ccccc1	none

Bioassay records: PubChem, several laboratories
